We go through five compounds from PubChem BioAssay.

The nature of assay [1]: rapamycin-like changes in RPL19A-GFP expression – cell-based, S. cerevisiae, multiplex flow cytometry, primary screen (AID 1862; in the data active = percent of DMSO control GFP below about 86%;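 note: lower values mimic rapamycin by blocking the RPL19A rise seen in DMSO cells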). Conditions: S. cerevisiae RPL19A-GFP strain, flow cytometry fluorescence, 3 h; at 10 µM; stronger effect = lower value. In general terms: A flow cytometer gives signals particle by particle.
Assay [2] in a line: TOR pathway GLN3 branch reporter MEP2-GFP changes – S. cerevisiae, multiplex flow cytometry, primary screen (AID 1867;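 active = GFP response, as percent of the DMSO control, above the screen-wide mean plus 3 SD, about 139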;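 note: median GFP channel fluorescence of barcode-gated MEP2-GFP cells measured by flow cytometry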). The following applies: S. cerevisiae MEP2-GFP strain, 3 h, at 10 µM, stronger effect = higher value, 100% means same as DMSO wells.
Assay [3] can be described thus: TOR pathway RTG branch CIT2 reporter changes – S. cerevisiae, GFP fusion, multiplex flow cytometry, primary screen (AID 1870;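 active = percent response above a set limit, the screen-wide mean plus 3 SD, cut at about 130% in these data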;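 note: barcoded CIT2-GFP strain pooled with four other GFP strains with rapamycin as positive control; median GFP fluorescence per well over plate mean of DMSO wells so 100% = DMSO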). Conditions: S. cerevisiae CIT2-GFP expression, 3 h, at 10 µM, stronger effect = higher value.
Assay [4] in a line: TOR pathway LAP4-GFP level changes – S. cerevisiae, multiplex flow cytometry, primary screen (AID 1873;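 active = GFP signal, as percent of the solvent control, above the screen mean plus 3 SD, about 149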). The following applies: S. cerevisiae LAP4-GFP expression, 3 h, at 10 µM, stronger effect = higher value.
A short description of assay [5]: yeast AGP1-GFP level changes, GLN3 branch – cell-based, multiplex flow cytometry, S. cerevisiae, primary screen (AID 1887;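 active = GFP signal above the screen-wide mean plus 3 SD, that is over about 124.5% of the solvent control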;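 note: AGP1-GFP fusion strain of S. cerevisiae within a five-strain barcoded multiplex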). Conditions: 3 h, at 10 µM, stronger effect = higher value.
A short description of assay [6]: reduced mouse 2C T cell binding to pMHC/ICAM-1 vesicles – MLPCN validation set, flow cytometry, LFA-1/ICAM-1 modulator project, pilot screen (AID 2523;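 active = response below a set limit, under 55% cells CD8-positive and vesicle-bound, and CD8 cells' 90th-percentile brightness under 279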;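 for vesicle binding response: mean PE anti-B7-1 fluorescence of CD8+ cells relative to row control; 100% = QL9-loaded vesicles with DMSO vehicle in the same plate row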). The following applies: 2C mouse CD8+ T cells, at 7 µM, stronger effect = lower value; double positive events: measured here: CD8+/vesicle+ event percentage.
Assay [7] deals with Integrin beta-1 (Homo sapiens) + Integrin alpha-4 (Homo sapiens) (UniProt P13612+P05556). Nature of the assay: alpha4beta1 integrin LIBS antibody binding reduction – U937 cells, HUTS-21 mAb, flow cytometry, validation set, VLA-4 allosteric modulator project, pilot screen (AID 2674;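 active = inhibition above 50%, about 3 SD of the validation set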;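 note: antibody binding induced by the VLA-4 ligand LDV present at three times its Kd; 0% = LDV ligand with antibody and no compound and 100% = antibody without LDV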). The following applies: HUTS-21 LIBS mAb binding, at 6.7 µM, stronger effect = higher value, binding induced by LDV ligand.
Sequence of Integrin beta-1 (Homo sapiens) + Integrin alpha-4 (Homo sapiens) (P05556 whole entry, looked up): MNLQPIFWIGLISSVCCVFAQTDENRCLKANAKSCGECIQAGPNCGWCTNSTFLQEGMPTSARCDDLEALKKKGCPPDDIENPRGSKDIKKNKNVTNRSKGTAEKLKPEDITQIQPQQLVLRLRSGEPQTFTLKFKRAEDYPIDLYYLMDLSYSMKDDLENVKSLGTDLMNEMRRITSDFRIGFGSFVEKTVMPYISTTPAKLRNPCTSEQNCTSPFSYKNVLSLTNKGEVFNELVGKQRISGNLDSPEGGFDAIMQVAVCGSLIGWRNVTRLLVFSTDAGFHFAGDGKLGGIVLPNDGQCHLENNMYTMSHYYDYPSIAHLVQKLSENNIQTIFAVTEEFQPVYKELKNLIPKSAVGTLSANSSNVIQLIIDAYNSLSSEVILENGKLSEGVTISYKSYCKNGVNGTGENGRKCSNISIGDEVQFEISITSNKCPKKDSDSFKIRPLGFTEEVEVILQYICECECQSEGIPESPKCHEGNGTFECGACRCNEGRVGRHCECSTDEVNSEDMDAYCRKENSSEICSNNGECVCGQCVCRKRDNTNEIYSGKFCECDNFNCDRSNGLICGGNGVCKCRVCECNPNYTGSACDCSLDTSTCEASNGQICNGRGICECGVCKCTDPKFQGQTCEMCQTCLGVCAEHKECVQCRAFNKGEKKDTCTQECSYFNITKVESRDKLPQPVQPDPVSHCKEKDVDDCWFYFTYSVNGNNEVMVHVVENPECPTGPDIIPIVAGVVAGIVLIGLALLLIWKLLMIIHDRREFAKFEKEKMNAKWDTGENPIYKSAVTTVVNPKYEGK
Sequence of Integrin beta-1 (Homo sapiens) + Integrin alpha-4 (Homo sapiens) (P13612 whole entry, looked up): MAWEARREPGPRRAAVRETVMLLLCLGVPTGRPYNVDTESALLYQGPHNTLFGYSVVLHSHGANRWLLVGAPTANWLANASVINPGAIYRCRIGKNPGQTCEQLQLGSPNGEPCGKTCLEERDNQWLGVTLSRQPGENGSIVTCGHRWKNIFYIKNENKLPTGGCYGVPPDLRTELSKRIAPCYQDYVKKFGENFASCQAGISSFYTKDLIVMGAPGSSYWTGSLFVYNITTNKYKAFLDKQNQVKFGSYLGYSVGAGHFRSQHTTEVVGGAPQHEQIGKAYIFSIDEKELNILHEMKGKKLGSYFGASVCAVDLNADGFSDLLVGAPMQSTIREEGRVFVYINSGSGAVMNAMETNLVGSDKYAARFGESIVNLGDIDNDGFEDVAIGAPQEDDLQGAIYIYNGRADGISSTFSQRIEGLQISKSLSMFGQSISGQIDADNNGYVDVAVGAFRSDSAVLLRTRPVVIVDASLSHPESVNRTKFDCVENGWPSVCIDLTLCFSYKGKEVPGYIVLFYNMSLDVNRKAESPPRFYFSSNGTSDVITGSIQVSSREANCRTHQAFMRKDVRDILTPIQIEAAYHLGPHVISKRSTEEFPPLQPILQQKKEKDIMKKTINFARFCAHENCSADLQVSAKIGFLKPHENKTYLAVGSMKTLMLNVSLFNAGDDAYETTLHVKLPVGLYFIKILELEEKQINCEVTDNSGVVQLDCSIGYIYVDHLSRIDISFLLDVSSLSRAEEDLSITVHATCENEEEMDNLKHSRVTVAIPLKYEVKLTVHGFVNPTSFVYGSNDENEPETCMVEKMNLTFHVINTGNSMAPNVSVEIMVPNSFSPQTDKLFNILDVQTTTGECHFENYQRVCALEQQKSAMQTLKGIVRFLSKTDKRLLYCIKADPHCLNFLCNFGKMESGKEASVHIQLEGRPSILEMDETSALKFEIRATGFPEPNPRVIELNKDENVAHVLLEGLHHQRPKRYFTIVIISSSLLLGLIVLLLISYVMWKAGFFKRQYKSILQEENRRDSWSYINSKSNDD

Assay [8] in a line: calorie-restriction mimetic ROS inhibitors, yeast – validation compound set, pilot screen (AID 2706;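 active = superoxide response below 65% of plate, a cut near 3 SD across the whole screen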;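 note: yeast exposed to compound for one week at 30 degrees C before staining; 100% = mean of all compound wells on the same plate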). The following applies: S. cerevisiae aging, superoxide DHE fluorescence; at 10 µM, stronger effect = lower value.
Assay [9] concerns the target Beta-adrenergic receptor kinase 1 (Homo sapiens) (UniProt P25098). Nature of the assay: GRK2 binders displacing RNA aptamer, biochemical, validation, human GRK2, bead flow cytometry (AID 488806;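 active = aptamer binding inhibition above 30%, about 3 SD of noise from non-fluorescent compounds; inactive = inhibition at or below 30%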). The following applies: bead-bound GRK2, FAM-aptamer displacement, at 10 µM, stronger effect = higher value.
The target in assay [10] is AP-2 complex subunit beta (Homo sapiens) (UniProt P63010). The experiment in a line: beta-arrestin/AP2 interaction blockers – biochemical, validation set, GST-AP2 beads, flow cytometry, pilot screen (AID 504541;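 active = inhibition above 54%, about 3 SD of non-fluorescent compounds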;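 note: AP2 carries R879A mutation and is captured from E. coli lysate; bead-bound FITC arrestin peptide fluorescence measuring arrestin peptide binding to AP2; 0% = DMSO wells and 100% = excess unlabeled arrestin peptide control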). Conditions: FITC arrestin peptide, at 10 µM, stronger effect = higher value, AP2 beta2 appendage fragment, R879A mutant.
Sequence of AP-2 complex subunit beta (Homo sapiens) (P63010 whole entry, looked up, the tested form may be a part, one chain of several): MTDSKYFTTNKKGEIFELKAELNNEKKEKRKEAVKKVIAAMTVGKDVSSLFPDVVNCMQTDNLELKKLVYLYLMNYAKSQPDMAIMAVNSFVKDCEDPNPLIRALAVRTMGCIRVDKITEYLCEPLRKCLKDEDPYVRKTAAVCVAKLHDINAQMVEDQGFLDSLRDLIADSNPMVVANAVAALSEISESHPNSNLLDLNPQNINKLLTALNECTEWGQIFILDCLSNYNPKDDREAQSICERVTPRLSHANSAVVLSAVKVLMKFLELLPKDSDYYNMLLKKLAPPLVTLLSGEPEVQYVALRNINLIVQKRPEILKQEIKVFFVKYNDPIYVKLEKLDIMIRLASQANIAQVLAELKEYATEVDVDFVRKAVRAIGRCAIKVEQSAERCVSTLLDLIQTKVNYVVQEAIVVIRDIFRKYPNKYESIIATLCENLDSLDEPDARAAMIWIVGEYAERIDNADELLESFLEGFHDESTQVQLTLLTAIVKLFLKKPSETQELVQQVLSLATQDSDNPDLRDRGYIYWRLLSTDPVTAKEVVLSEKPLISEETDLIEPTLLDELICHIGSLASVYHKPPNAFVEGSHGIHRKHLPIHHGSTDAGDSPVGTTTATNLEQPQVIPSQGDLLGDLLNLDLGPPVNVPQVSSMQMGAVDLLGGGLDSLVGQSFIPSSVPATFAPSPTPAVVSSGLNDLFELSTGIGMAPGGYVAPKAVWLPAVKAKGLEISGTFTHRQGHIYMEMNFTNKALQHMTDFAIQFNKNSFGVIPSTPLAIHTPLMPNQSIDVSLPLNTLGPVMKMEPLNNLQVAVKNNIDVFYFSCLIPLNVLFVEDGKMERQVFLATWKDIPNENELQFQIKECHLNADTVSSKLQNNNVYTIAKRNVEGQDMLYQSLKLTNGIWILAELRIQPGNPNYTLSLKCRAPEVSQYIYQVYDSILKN
A short description of assay [11]: cytosolic pH regulators acting via V-ATPase – S. cerevisiae, pHLuorin, HTS validation (AID 504600; in the data active = response above about 15%;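 note: plate controls were DMSO for no effect and reference compound for full effect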). The following applies: V-ATPase proton transport, at 10 µM, stronger effect = higher value.
Assay [12] concerns anti-desmoglein-3 scFv antibody binding to human DSG3. The experiment in a line: blockers of pathogenic pemphigus antibody–desmoglein-3 binding – biochemical, validation compound set, bead-based, flow cytometry, pilot screen (AID 588368;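 active = binding below the plate cutoff, the plate median minus 3 SD, with a reading above zero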;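 note: signal is the median channel fluorescence of bead-bound GFP antibody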). The following applies: Protein G beads, DSG3-Fc, scFv-GFP binding, at 10 µM, stronger effect = lower value.
Assay [13] can be described thus: Nile Red efflux blockade in pump-expressing yeast – validation compound set, multiplex, phenotypic, pilot screen (AID 588506;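 active = efflux inhibition above 0.42, the validation set average plus 4 SD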;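 note: Nile Red retained in cells so higher fluorescence means more efflux inhibition; 0 = negative control wells and 1 = enniatin B 25 µM full block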). The following applies: S. cerevisiae pump-expressing triplex, Nile Red efflux flow cytometry; at 10 µM; stronger effect = higher value; the pumps come from Candida albicans.
The target in assay [14] is ATP-binding cassette sub-family B member 6 (Homo sapiens) (UniProt Q9NP58). The experiment in a line: blockers of ABCB6-driven porphyrin uptake – K562-ABCB6 cells, flow cytometry, validation set, pilot screen (AID 588550).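 Note: 0% = DMSO wells and 100% = benzethonium chloride 70 µM positive control.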 The following applies: K562-ABCB6 porphyrin accumulation, 1 h, at 10 µM, stronger effect = higher value.
Sequence of ATP-binding cassette sub-family B member 6 (Homo sapiens) (Q9NP58 whole entry, looked up): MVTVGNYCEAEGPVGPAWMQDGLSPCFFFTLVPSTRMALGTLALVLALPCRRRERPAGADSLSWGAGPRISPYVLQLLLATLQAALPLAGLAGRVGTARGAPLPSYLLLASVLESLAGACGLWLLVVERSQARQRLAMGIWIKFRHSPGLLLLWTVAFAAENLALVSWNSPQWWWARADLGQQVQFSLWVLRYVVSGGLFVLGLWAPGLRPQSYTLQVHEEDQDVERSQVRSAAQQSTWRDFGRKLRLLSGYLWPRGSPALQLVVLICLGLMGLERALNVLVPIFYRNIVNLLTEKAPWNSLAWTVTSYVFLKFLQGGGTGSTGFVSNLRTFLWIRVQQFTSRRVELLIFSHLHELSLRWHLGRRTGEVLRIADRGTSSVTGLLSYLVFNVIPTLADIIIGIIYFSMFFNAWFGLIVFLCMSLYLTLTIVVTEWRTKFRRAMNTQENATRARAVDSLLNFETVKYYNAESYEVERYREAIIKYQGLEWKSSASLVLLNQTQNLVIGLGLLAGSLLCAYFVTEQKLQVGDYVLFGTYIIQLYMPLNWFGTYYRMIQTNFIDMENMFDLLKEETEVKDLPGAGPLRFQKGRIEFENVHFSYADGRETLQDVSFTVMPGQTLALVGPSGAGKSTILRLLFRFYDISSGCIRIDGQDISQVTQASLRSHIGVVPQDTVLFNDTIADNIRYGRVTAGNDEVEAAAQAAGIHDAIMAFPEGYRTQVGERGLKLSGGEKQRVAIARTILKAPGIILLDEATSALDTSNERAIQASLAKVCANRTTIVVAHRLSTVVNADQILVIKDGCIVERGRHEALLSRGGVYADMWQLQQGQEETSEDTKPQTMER
A short description of assay [15]: AML differentiation inducers, ER-HoxA9 marrow cells – cell-based, GFP/MAC1 double positive, flow cytometry, validation set, primary screen (AID 588685;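 active = differentiation response of at least 50%, scaled between solvent and reference control, from cells with both markers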;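 note: compound exposure lasts four days before antibody staining and flow analysis; 0% = DMSO wells and 100% = 5 µM fulvestrant positive control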). The following applies: stronger effect = higher value, normalized: vehicle 0, fulvestrant 100.

Records with an inconclusive call do not appear. Calls of active or inactive are those of the source.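 Rule for the calls, unless noted: active = inhibition above the screen-wide mean plus 3 SD, about 51%; inactive = the rest.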

Sequence of Beta-adrenergic receptor kinase 1 (Homo sapiens) (P25098 whole entry, looked up): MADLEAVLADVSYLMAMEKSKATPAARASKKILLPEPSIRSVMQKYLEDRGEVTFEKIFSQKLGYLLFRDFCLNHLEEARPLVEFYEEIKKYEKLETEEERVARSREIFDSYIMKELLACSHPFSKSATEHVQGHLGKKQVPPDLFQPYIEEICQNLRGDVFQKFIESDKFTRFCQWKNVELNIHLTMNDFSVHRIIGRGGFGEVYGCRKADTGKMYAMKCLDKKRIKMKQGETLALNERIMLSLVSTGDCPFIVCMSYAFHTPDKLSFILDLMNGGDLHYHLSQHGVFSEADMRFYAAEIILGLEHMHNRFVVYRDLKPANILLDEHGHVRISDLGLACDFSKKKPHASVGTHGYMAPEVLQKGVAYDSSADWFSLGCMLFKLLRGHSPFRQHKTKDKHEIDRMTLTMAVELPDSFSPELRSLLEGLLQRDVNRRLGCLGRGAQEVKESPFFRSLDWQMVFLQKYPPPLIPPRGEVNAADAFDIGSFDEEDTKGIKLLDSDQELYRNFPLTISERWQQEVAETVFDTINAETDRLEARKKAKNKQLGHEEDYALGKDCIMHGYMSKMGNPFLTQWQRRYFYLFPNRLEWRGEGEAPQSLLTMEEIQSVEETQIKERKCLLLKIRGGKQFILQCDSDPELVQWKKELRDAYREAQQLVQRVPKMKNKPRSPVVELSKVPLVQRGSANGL

In general, inhibition refers to the relative decrease from the control value, in per cent. In the case of `COc1ccc(C=NCC2COc3ccccc3O2)cc1OC` (stereo not given), in assay [1], the percent of DMSO control GFP is 103% (inactive). Further, the values for the GFP response vs DMSO in [2] and in [4] were 101% (inactive) and 90.3% (inactive), respectively. For the same compound, the percent response of DMSO control in assay [3] was 98.8% (inactive). Moreover, the GFP response, % of DMSO in assay [5] was 95.5% (inactive). In assay [6], the double positive events is 62.8%. In [6], the vesicle binding response was 187% (inactive). In addition, the inhibition in assay [7] was 0.69% (inactive); in [10], 17.1% (inactive); in [14], 10% (inactive). Further, the superoxide response (% of plate) in [8] is 104% (inactive). The aptamer binding inhibition in assay [9] was -1% (inactive). The response in assay [11] is -2.12% (inactive). For the same compound, the binding (% of control) in assay [12] is 107% (inactive). The efflux inhibition (fraction of control) in assay [13] is 0.63 (active). Besides, the differentiation response in [15] was -5.05% (inactive).
Take `COCCn1c(/C=C/c2ccccc2)nc2ccccc21`: the percent of DMSO control GFP in assay [1] is 96.8% (inactive). The GFP response vs DMSO in assay [2] is 101% (inactive); in [4], 93.3% (inactive). Further, the percent response of DMSO control in assay [3] was 93% (inactive). Also, the GFP response, % of DMSO in assay [5] is 87.9% (inactive). The same compound displayed a double positive events in assay [6] of 59.7%. The vesicle binding response in assay [6] was 149% (inactive). Moreover, the values for the inhibition in assay [7], in [10] and in assay [14] were 1.62% (inactive), 10.5% (inactive) and 6% (inactive), respectively. The superoxide response (% of plate) in assay [8] is 92.6% (inactive). In [9], the aptamer binding inhibition is 2% (inactive). Besides, the response in [11] was 0.08% (inactive). For the same compound, the binding (% of control) in [12] is 105% (inactive). For the same compound, in assay [13], the efflux inhibition (fraction of control) is 0.22 (inactive). Also, the differentiation response in [15] is -5.05% (inactive).
On to `Cc1ccc2c(c1)OC(=O)CC2c1ccccc1` (stereo not given), for which, in [1], the percent of DMSO control GFP was 100% (inactive). The GFP response vs DMSO is 104% (inactive) in assay [2] and 102% (inactive) in assay [4]. For the same compound, the percent response of DMSO control in [3] is 96.9% (inactive). In addition, the GFP response, % of DMSO in [5] is 99.6% (inactive). In addition, in assay [6], the double positive events turned out to be 58%. Also, in assay [6], the vesicle binding response is 168% (inactive). In addition, the inhibition is 12.8% (inactive) in [7], 31.1% (inactive) in [10] and 0% (inactive) in assay [14]. For the same compound, in assay [8], the superoxide response (% of plate) is 111% (inactive). Further, in [9], the aptamer binding inhibition was 5% (inactive). Besides, the response in assay [11] was -9.91% (inactive). The binding (% of control) in assay [12] was 95.6% (inactive). For the same compound, in assay [13], the efflux inhibition (fraction of control) is 0.06 (inactive). Further, in [15], the differentiation response was -11.5% (inactive).
Turning to `O=C(c1ccc(F)cc1)[C@@H]1[C@@H](C(=O)c2ccccc2)[C@@]2(C(=O)Nc3ccccc32)[C@H]2c3ccccc3C=CN12`, the percent of DMSO control GFP in assay [1] was 102% (inactive). Further, the figures for the GFP response vs DMSO in assay [2] and in assay [4] were 93.8% (inactive) and 102% (inactive), respectively. The percent response of DMSO control in assay [3] was 106% (inactive). Moreover, the GFP response, % of DMSO in assay [5] was 102% (inactive). Moreover, the double positive events in [6] was found to be 43.2%. Further, the vesicle binding response in assay [6] was 172% (inactive). Moreover, the inhibition was -183% (inactive) in assay [7], -24.7% (inactive) in [10] and 3% (inactive) in assay [14]. In addition, the superoxide response (% of plate) in [8] was 121% (inactive). In assay [9], the aptamer binding inhibition was -3% (inactive). Also, the response in assay [11] is 2.83% (inactive). For the same compound, the binding (% of control) in [12] was 100% (inactive). Besides, the efflux inhibition (fraction of control) in assay [13] is 0.03 (inactive). Also, the differentiation response in assay [15] was -19.6% (inactive).
For `COc1ccc2nc(NC(=O)Nc3ccccc3)sc2c1`, the percent of DMSO control GFP in assay [1] was 105% (inactive). The results for the GFP response vs DMSO in [2] and in assay [4] were 96.9% (inactive) and 89.3% (inactive), respectively. The percent response of DMSO control in [3] is 111% (inactive). In addition, in assay [5], the GFP response, % of DMSO was 96% (inactive). This compound also displayed a double positive events in assay [6] of 50.6%. Besides, in assay [6], the vesicle binding response was 173% (inactive). Besides, the inhibition was 10% (inactive) in [7], 0.98% (inactive) in [10] and 1% (inactive) in assay [14]. Besides, the superoxide response (% of plate) in [8] is 92.7% (inactive). In addition, the aptamer binding inhibition in assay [9] was -1% (inactive). For the same compound, the response in assay [11] is 70.8% (active). In addition, the binding (% of control) in assay [12] was 95.7% (inactive). Also, the efflux inhibition (fraction of control) in assay [13] is -0.47 (inactive). Besides, the differentiation response in assay [15] is -22.8% (inactive).
